What all share (assay type): functional
The target of experiment [1] is Solute carrier family 2, facilitated glucose transporter member 1 (Homo sapiens) (UniProt P11166). The experiment in a line: ST_JUDE_LEISH: Cytotoxicity at 2uM final concentration against transgenic Leishmania Mexicana promastigotes LmGLUT1 that are glucose transport deficient and complemented with the human glucose transporter GLUT1. Activity is measured by DNA content using SYBR green in vitro.

The target in experiment [2] is Hexose transporter 1 (Plasmodium falciparum) (UniProt O97467). In words: ST_JUDE_LEISH: Cytotoxicity at 2uM final concentration against transgenic Leishmania Mexicana promastigotes LmPfHT that are glucose transport deficient and complemented with the Plasmodium falciparum hexose transporter. Activity is measured by DNA content using SYBR green in vitro.
In experiment [3] the target is Glucose transporter (Leishmania mexicana) (UniProt O61059). In words: ST_JUDE_LEISH: Cytotoxicity at 2uM final concentration against transgenic Leishmania Mexicana promastigotes LmGT2 that are glucose transport deficient and complemented with the L. Mexicana glucose transporter 2. Activity is measured by DNA content using SYBR green in vitro.

Solute carrier family 2, facilitated glucose transporter member 1 (Homo sapiens), sequence (P11166 whole entry): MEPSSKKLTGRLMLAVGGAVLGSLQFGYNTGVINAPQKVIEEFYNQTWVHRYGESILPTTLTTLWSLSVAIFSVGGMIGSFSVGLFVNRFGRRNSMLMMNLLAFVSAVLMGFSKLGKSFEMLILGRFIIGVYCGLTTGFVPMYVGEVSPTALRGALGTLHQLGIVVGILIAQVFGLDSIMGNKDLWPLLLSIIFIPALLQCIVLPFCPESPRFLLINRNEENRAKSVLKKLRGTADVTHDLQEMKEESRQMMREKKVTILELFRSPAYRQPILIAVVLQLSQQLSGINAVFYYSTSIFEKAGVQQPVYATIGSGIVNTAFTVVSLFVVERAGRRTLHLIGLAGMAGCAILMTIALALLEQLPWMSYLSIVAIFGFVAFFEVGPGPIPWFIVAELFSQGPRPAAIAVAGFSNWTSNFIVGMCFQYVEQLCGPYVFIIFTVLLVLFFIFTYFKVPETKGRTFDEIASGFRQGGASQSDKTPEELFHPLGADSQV

Consider `Cc1cccc2nc(-c3cccc(-c4ccc(NC(=O)Cc5ccccn5)cc4)c3)[nH]c12`, for which the inhibition – broadly, the drop in the measured response relative to a control, in per cent – was determined as 4.3% in experiment [1], 2.5% in experiment [2] and 2.64% in experiment [3].

Take `Clc1ccc(CNc2nc(NCCc3c[nH]cn3)nc(N3CCCC4CCCCC43)n2)cc1` (centres undefined): the inhibition in experiment [1] was 3.99%; in experiment [2], 4.86%; in experiment [3], 3.89%.

For the compound `CCN(CC)CCCNc1ncc2c(-c3ccc(NC(=O)Nc4cc(C(F)(F)F)ccc4F)c(F)c3)nn(C)c2n1`, the inhibition in experiment [1] is -0.37%; in experiment [2], -0.41%; in experiment [3], -1.03%.

With `CC1(C)N=C(N)N=C(Nc2ccc(Cl)cc2)N1`, the results for the inhibition in experiment [1], in experiment [2] and in experiment [3] were 14.5%, 14.3% and 11.4%, respectively.

`CSc1cccc(NC(=O)c2cc3ccccc3oc2=O)c1`: the inhibition was 0.58% in experiment [1], 0.06% in experiment [2] and -3.2% in experiment [3].

In the case of `Nc1ncnc2cc(-c3cccc(S(N)(=O)=O)c3)sc12`, the inhibition is 0.46% in experiment [1], 3.15% in experiment [2] and 5.9% in experiment [3].

For the compound `CCOC(=O)c1c[nH]c2c(sc3cc(OC)ccc32)c1=O`, the inhibition is -0.83% in experiment [1], -0.51% in experiment [2] and -0.47% in experiment [3].

In the case of `COc1ccc2nccc(N3CCN(CCNCc4ccc5c(n4)NC(=O)CO5)CC3)c2n1`, the inhibition came out at 11.2% in experiment [1], 9.11% in experiment [2] and 10.1% in experiment [3].

For the compound `CN(C)CCN(C)Cc1ccc(-c2ccc3c(Nc4ccc(Cl)cc4F)ccnc3c2)o1`, the inhibition is 1.16% in experiment [1], 2.08% in experiment [2] and 2.79% in experiment [3].

In the case of `Cc1cc(CNCCCCCNCc2cccc([N+](=O)[O-])c2)ccc1O`, the inhibition is 1.94% in experiment [1], 1.39% in experiment [2] and 1.29% in experiment [3].

Regarding `COc1cc(C(=O)Nc2cccc(-c3cn4ccc(C)cc4n3)c2)cc(OC)c1OC`, the figures for the inhibition in experiment [1], in experiment [2] and in experiment [3] were 17.1%, 8.22% and 6.63%, respectively.

On to `Cc1noc(-c2ccc(NC[C@@H](C)NC[C@H](O)c3cccc(Cl)c3)cc2)n1`, for which the values for the inhibition in experiment [1], in experiment [2] and in experiment [3] were 3.79%, 3.1% and 4.26%, respectively.

Consider `O=C(N[C@@H](CC1CCCCC1)C(=O)NCCc1ccc(Cl)c(Cl)c1)c1ccc(O)c(-c2ccc(Cl)c(Cl)c2)c1`, for which the inhibition is 0.23% in experiment [1], 0.3% in experiment [2] and 1.25% in experiment [3].
